Our source for the inhibition values is PubChem BioAssay AID1852 (Sanford-Burnham Center for Chemical Genomics, 2009).

Out of some 2,500 compounds screened, about 1,100 (44%) were called active.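 The calls were made as follows: active = inhibition above 50% at 4 µM in the single-point screen; inactive = inhibition of 50% or less.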 So high a share suggests a set chosen from earlier hits. The list shows a part of the results.

What is called inhibition is the drop in the measured response relative to a control, in per cent.

The nature of this experiment: blockers of TNF-a NF-kB luciferase induction – cell-based, HEK293T NF-kB-Luc, luminescence, selectivity assay for NOD1/NOD2 signaling inhibitor project, primary screen (AID 1852). The note with it: TNF-a induced, 14 h, at 4 µM, active compounds read high.
Take `Cc1ccc(/C=C2/SC(=S)N(CCCC(=O)Nc3ccc(O)cc3)C2=O)cc1`: the inhibition was -26% (inactive).

Regarding `Cc1ccnc(OC(C(=O)O)C(OCc2ccccc2)(c2ccc(F)cc2)c2ccc(F)cc2)n1` (configuration not stated), the inhibition was -7.9% (inactive).

With `Cc1ccc(C)c(OCc2cc(C(=O)NC3CCN(Cc4ccccc4)CC3)no2)c1`, the inhibition is 22.7% (inactive).

In the case of `COc1ccc(-n2cnc3ccccc32)cc1`, the inhibition was 53.9% (active).

In the case of `CC(=O)NC(c1cccc([N+](=O)[O-])c1)c1ccc2cccnc2c1O` (configuration not stated), the inhibition was 70.9% (active).

Take `O=C(OCn1ncc(Br)c(Br)c1=O)c1ccccc1Cl`: the inhibition is 79.3% (active).

Turning to `CSCc1nnc(NC(=O)c2ccc(S(=O)(=O)N(CC(C)C)CC(C)C)cc2)o1`, the inhibition was 80.1% (active).

Consider `Fc1ccc(C2CCCN2Cc2nc(Cc3ccccc3F)no2)cc1` (configuration not stated), for which the inhibition was -0.4% (inactive).

Take `COc1cccc(CN(C)C(=O)CNC(=O)c2ccc(-c3ccccc3)cc2)c1OC`: the inhibition is 57% (active).

Turning to `CCOc1cc(S(=O)(=O)NCc2ccncc2)ccc1Cl`, the inhibition was 48.8% (inactive).

Take `Cc1nc(N2CCC(C)CC2)c2c(C)c(C(=O)Nc3cc(F)ccc3C)sc2n1`: the inhibition is -61.2% (inactive).

`O=C(NN=C1c2ccccc2-c2ccccc21)c1cccc(Br)c1`: the inhibition was 21.6% (inactive).

Turning to `Cc1oc(-c2ccc(Cl)cc2)nc1CSCC(=O)NC1CCN(Cc2ccccc2)CC1`, the inhibition was 47.1% (inactive).

Take `Oc1ccc(N=Nc2ccccc2C(F)(F)F)c2cccnc12`: the inhibition was 20.4% (inactive).

Take `CCOC(=O)C(=CNc1ccc2c(c1)c1ccccc1n2CC)C(=O)OCC`: the inhibition was 17.5% (inactive).

For the compound `CC(C)(C)OC(=O)N1Cc2ccccc2C[C@H]1C(=O)NCC(=O)NC1CCCC1`, the inhibition is 11% (inactive).

With `CC(C)NC(=S)NC(c1ccccc1)(c1ccccc1)c1ccccc1`, the inhibition was 19.3% (inactive).

Consider `N#CC1=C(SCC(=O)NC23CC4CC(CC(C4)C2)C3)NC(=O)C(C#N)C12CCCCC2` (configuration not stated), for which the inhibition is 66.1% (active).

As to `CC(=O)NC(c1ccccc1)c1cc([N+](=O)[O-])c2cccnc2c1O` (configuration not stated), the inhibition was 99.5% (active).

For `Cc1ccc(C(C)NC(=S)NC2CCCCC2)cc1C` (configuration not stated), the inhibition is 24.8% (inactive).

For the compound `Cc1nn(C(C)(C)C)c(C)c1/C=N/OC(=O)Nc1ccc(Cl)cc1`, the inhibition was 71.3% (active).

In the case of `c1csc(C2=Nn3c(nnc3-c3ccncc3)SC2)c1`, the inhibition was 90.9% (active).

Turning to `Cn1nc([N+](=O)[O-])nc1Sc1cccc2cccnc12`, the inhibition is 31.7% (inactive).

Turning to `Cc1csc(NC(=O)c2cc([N+](=O)[O-])cc([N+](=O)[O-])c2)n1`, the inhibition is -6.5% (inactive).

For the compound `COc1cc(/C=C2\SC(=N)N(c3ccc(F)cc3)C2=O)ccc1O`, the inhibition was 51.1% (active).

With `COc1ccc(C)cc1NC(=O)CSc1ccc(-c2ccccn2)nn1`, the inhibition was 82.9% (active).

Take `NS(=O)(=O)c1ccc(NC(=O)c2cc(Cl)ccc2Cl)cc1`: the inhibition is 14.7% (inactive).

For `O=C(Nc1ccc(Cl)cc1)c1ccc(CN2CCc3ccccc3C2)cc1`, the inhibition was 23.1% (inactive).

Turning to `C=C(C(=O)c1ccccc1)C(CC(=O)c1ccccc1)c1ccccc1` (configuration not stated), the inhibition is -23.3% (inactive).

Take `Cc1ccc(C(=O)NC2CCCc3c2cnn3-c2ccc(F)cc2F)cn1` (configuration not stated): the inhibition is 71.6% (active).

Consider `COc1cc(/C=C2\SC(=S)N(CCC(=O)Nc3ccccc3)C2=O)cc(OC)c1OC`, for which the inhibition is 6.8% (inactive).

In the case of `Cc1oc2c(c1C(=O)c1ccccc1)C(=O)C(=O)c1ccccc1-2`, the inhibition was 104% (active).

For `Cc1nc2c(-c3ccc(F)cc3)cnn2c(N)c1-c1ccccc1`, the inhibition is -226% (inactive).

For `O=C(Nc1ccccc1Cl)/C(Cl)=C(\Cl)S(=O)c1ccccc1` (configuration not stated), the inhibition was 107% (active).

For `O=C(c1ccc(S(=O)(=O)Cc2cc(F)ccc2F)c([N+](=O)[O-])c1)N1CCCCC1`, the inhibition was -1.2% (inactive).

Turning to `CC(C)c1ccc(-c2nnn(CCC(=O)O)n2)cc1`, the inhibition is 49.4% (inactive).

Turning to `O=C(Nc1ccc(Br)cc1)c1ccc(F)c(S(=O)(=O)N2CCN(c3ccccn3)CC2)c1`, the inhibition was 36.8% (inactive).

As for `COc1cc(NC(=O)c2cccs2)c(C(=O)OCC(=O)c2cc(C)n(-c3ccccc3)c2C)cc1OC`, the inhibition was 41.1% (inactive).

Consider `COc1ccc(Nc2cc(Nc3cc(OC)c(OC)c(OC)c3)ncn2)cc1`, for which the inhibition was 59.9% (active).

Consider `CCOc1ccc2c(c1)C(=NNC(=O)c1ccncc1)c1cc(OCC)ccc1-2`, for which the inhibition was 106% (active).

Take `CCCCCCCCCn1ccc(=N)cc1`: the inhibition was 76.4% (active).

Take `CCc1cccc(NC(=O)C2CCCN(S(=O)(=O)c3cccs3)C2)c1` (configuration not stated): the inhibition is 18.2% (inactive).

In the case of `CCN1CCN(Cc2ccc(NC(=O)c3ccc(C)c(/C=C/c4cnc(Nc5cc(N6CCNCC6)nc(C)n5)cn4)c3)cc2C(F)(F)F)CC1`, the inhibition was -16% (inactive).

Take `CCN(CC)S(=O)(=O)c1ccc(Oc2ccc(S(=O)(=O)N(CC)CC)cc2)cc1`: the inhibition was 70.1% (active).

For the compound `O=[N+]([O-])c1ccc(O)c(-c2cc(C(F)(F)F)nc(-c3ccccc3)n2)c1`, the inhibition is 93.6% (active).

Take `Cc1ccc(Cc2cnc(N3C(=N)SC(c4ccccc4)C3=O)s2)cc1` (configuration not stated): the inhibition is 99.6% (active).

Take `N#C/C(=N\Nc1cccc(C(F)(F)F)c1)C(=O)c1csc(-c2cccnc2)n1`: the inhibition is 80.5% (active).

For the compound `CCc1ccc(S(=O)(=O)Nc2cc(SCC(=O)O)c(O)c3ccccc23)cc1`, the inhibition is 8% (inactive).

For `O=c1oc2ccccc2c(Nc2ccc(F)cc2)c1[N+](=O)[O-]`, the inhibition is -32.2% (inactive).

With `Cc1ccc(C(=O)O/N=C(\N)c2ccccn2)c(C)c1`, the inhibition is 61.4% (active).

As to `CC1Cc2ccccc2N1S(=O)(=O)c1cccc(C(=O)N2CCN(c3ncccn3)CC2)c1` (configuration not stated), the inhibition was 58.4% (active).

Turning to `Cc1cc(S(=O)(=O)NCc2ccncc2)c(C)cc1Br`, the inhibition is 22.7% (inactive).

For `CCOc1ccccc1NC(=O)CSc1nnc(Cc2cccn2C)n1-c1ccc(F)cc1`, the inhibition was 56.8% (active).

Take `Cc1ccc(NC(=O)c2ccccc2NS(=O)(=O)c2ccc(Cl)s2)cc1S(=O)(=O)N1CCOCC1`: the inhibition is 84.3% (active).

Regarding `CN(C)S(=O)(=O)Oc1ccc(C(=O)Nc2cccc(C(F)(F)F)c2)cc1`, the inhibition is 36.5% (inactive).

`CC1(C)C=C2[C@H]3CC[C@@H]4[C@@]5(C)CCC(=O)C(C)(C)[C@@H]5CC[C@@]4(C)[C@]3(C)CC[C@@]2(C(=O)O)CC1`: the inhibition was 1.3% (inactive).

Consider `Cc1ccc(O)c(N=Cc2cc(Cc3ccccc3)cc([N+](=O)[O-])c2O)c1`, for which the inhibition is -1.6% (inactive).

For the compound `Cc1cccc(/C=C(\c2nc3ccccc3[nH]2)S(=O)(=O)c2ccccc2)c1`, the inhibition is 82.2% (active).

Take `CCCCCOc1ccc(/C=C/c2c([N+](=O)[O-])c(=O)n(C)c(=O)n2C)cc1`: the inhibition was 21.4% (inactive).

Consider `O=C(Nc1nnc(-c2ccc(F)cc2)o1)c1cc(Cl)sc1Cl`, for which the inhibition is 96.6% (active).

With `CCC(=O)N1CCN(c2ccc(NC(=O)c3cc4ccccc4o3)cc2Cl)CC1`, the inhibition is 101% (active).

Consider `COc1ccc(-c2csc(NC(=O)C3=NN(c4ccccc4)C(=O)CC3)n2)cc1`, for which the inhibition is -64.2% (inactive).

Take `CN(C)c1ccnc2sc3c(=O)n(Cc4ccccc4)cnc3c12`: the inhibition is 69.1% (active).

For `Cc1ccc(SCc2cc(=O)[nH]c(SCC(=O)Nc3cc(Cl)ccc3Cl)n2)cc1`, the inhibition was 28.1% (inactive).

With `COc1ccc2c(c1)oc(=O)c1ccccc12`, the inhibition was -18.4% (inactive).

`Cn1nccc1C(=O)NC1CCCc2c1cnn2-c1ccccc1F` (configuration not stated): the inhibition is 51.8% (active).

As for `Cc1onc(-c2ccccc2)c1C(=O)Nc1ncc([N+](=O)[O-])s1`, the inhibition was 48.5% (inactive).

`CC(C)CC(=O)/C(=C\c1ccc(Cl)cc1Cl)n1cncn1`: the inhibition was 64.5% (active).

On to `O=C(Nc1nc(-c2ccccc2)cs1)C1CCCN(S(=O)(=O)c2ccccc2)C1` (configuration not stated), for which the inhibition was 87.9% (active).

For the compound `COC(=O)c1ccc(NC(=O)c2ccccc2NS(=O)(=O)c2ccccc2)cc1`, the inhibition is 32.6% (inactive).

Consider `Cc1cc(C(=O)N/N=C/c2cc(Br)cc(Br)c2OC(=O)c2cccc(F)c2)n[nH]1`, for which the inhibition was 75.2% (active).

`Cn1c(Sc2ccc(Cl)cc2)c(C=O)c2ccccc21`: the inhibition is 34.4% (inactive).

For the compound `O=C(Nc1ccccc1)C1=C(c2ccccc2)S(=O)(=O)CCS1(=O)=O`, the inhibition is 60.9% (active).

`CCCCn1c(SCC(=O)N2CCN(c3ccccc3)CC2)nc2ccsc2c1=O`: the inhibition is 28.9% (inactive).

With `C=CC[n+]1c(-c2ccc(Cl)cc2Cl)csc1Nc1c(C)n(C)n(-c2ccccc2)c1=O`, the inhibition is 28.9% (inactive).

Take `Cc1ccc(C2=NN(C(=O)CCl)C(c3cccs3)C2)o1` (configuration not stated): the inhibition was 43.6% (inactive).

Regarding `CCN1C(=O)/C(=C/c2nc3ccccc3c(=O)n2-c2ccccc2)c2ccccc21`, the inhibition is 40.6% (inactive).

As to `Cc1ccc(S(=O)(=O)N2C(=O)/C(=C3\SC(=S)NC3=O)c3ccccc32)cc1`, the inhibition is 82.3% (active).

On to `FC(F)(F)c1cc(Sc2ccccc2)nc(-c2ccccn2)n1`, for which the inhibition is -4.1% (inactive).

Turning to `COc1cc(/C=C2\CCC/C(=C\c3ccc(O)c(OC)c3)C2=O)ccc1O`, the inhibition is 9.3% (inactive).

As for `Cc1nc([N+](=O)[O-])c(Br)n1Cc1ccccc1`, the inhibition is 22.9% (inactive).

On to `O=C(N/N=C/c1c(O)ccc2ccccc12)c1cccnc1`, for which the inhibition is 101% (active).

Turning to `CN(C)S(=O)(=O)c1cccc(NC(=O)CSc2cccc3cccnc23)c1`, the inhibition is 100% (active).

With `Cc1ccc(C(=O)Nc2ccccc2-c2ccccc2)cc1[N+](=O)[O-]`, the inhibition is 75.4% (active).

With `COc1ccc(-[n+]2c(C)cc(/C=C3\Sc4ccccc4N3C)cc2C)cc1`, the inhibition was 67% (active).

On to `COc1cccc(OCCOc2ccc(/C=C3\C(=N)N4N=C(S(C)(=O)=O)SC4=NC3=O)cc2OC)c1`, for which the inhibition is -57.6% (inactive).

For `CCOc1ccc(C(=O)C(CCC(CN(C)C)C(=O)c2ccc(OCC)cc2)CN(C)C)cc1` (configuration not stated), the inhibition is 12.6% (inactive).

As for `O=C1CSC(c2cccnc2)N1CCc1ccccn1` (configuration not stated), the inhibition is 0.7% (inactive).

Regarding `O=C(Nc1nc(-c2ccccc2)cs1)c1ccccc1NS(=O)(=O)c1ccc(F)cc1`, the inhibition is 91.5% (active).

As for `O=C(c1ccccc1)c1ccc2nc(-c3ccc(NC(=O)c4ccccc4Br)cc3)[nH]c2c1`, the inhibition was 11.7% (inactive).

In the case of `Cc1ccc(OCCCCn2cnc3ccccc32)cc1`, the inhibition is 26.7% (inactive).

As for `Fc1ccc2[nH]c3c(N4CCc5ccccc5C4)ncnc3c2c1`, the inhibition is 45.8% (inactive).
